The values that follow come from paper PMC4336329 (PLoS ONE, 2015).

Screen size: about 310,000 compounds; about 14,000 (4.5%) showed an effect of 50% or more. Effects have a minus sign here. The sample as a whole holds a higher share of strong results than the screen did.
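Note: peak tail current of the secondary pulse compared with the same well before compound.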

Chain of human ether-à-go-go-related gene (hERG) potassium channel (Q12809 whole entry, looked up): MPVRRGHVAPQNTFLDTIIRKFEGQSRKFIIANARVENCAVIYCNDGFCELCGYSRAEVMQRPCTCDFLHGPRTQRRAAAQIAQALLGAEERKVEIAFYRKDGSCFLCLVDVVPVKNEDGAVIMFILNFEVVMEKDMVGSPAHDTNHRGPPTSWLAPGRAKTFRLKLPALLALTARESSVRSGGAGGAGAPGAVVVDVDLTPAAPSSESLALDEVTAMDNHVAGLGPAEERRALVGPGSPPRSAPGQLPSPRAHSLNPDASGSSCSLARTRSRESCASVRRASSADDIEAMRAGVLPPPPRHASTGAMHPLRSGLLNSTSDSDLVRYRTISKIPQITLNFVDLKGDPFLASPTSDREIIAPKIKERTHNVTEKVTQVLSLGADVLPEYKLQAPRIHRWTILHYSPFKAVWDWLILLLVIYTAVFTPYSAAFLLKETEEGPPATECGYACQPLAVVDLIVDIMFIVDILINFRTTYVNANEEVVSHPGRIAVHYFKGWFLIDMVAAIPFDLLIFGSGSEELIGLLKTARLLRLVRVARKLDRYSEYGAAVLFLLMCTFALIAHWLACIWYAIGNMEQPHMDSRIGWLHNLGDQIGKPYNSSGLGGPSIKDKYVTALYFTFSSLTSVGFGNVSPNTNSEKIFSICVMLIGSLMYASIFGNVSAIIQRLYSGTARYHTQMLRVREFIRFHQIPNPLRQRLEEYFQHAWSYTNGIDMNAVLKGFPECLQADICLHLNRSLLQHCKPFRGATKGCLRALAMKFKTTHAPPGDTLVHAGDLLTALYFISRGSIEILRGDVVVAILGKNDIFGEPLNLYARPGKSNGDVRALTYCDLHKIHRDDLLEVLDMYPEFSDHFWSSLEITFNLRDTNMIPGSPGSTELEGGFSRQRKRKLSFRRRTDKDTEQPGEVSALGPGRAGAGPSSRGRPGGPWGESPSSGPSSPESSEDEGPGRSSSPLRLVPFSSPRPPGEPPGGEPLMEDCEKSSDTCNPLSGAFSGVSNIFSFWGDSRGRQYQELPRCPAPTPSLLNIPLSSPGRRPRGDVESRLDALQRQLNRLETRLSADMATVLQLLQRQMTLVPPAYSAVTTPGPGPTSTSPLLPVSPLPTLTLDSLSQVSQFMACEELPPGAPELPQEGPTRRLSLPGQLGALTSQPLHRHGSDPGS

This test addresses human ether-à-go-go-related gene (hERG) potassium channel (human, UniProt Q12809). As to the kind of experiment: primary screen, population patch clamp on CHO cells stably expressing hERG; higher = less effect of the substance.
On to `COc1ccc(CNC(=O)[C@H](Cc2ccccc2)NC(=O)C2CCN(C(=O)[C@H](C)N)CC2)cc1`, for which the “hERG current change (%, negative = inhibition) at 10uM” value was determined as -2.78%.
The result for `CC(=O)c1cc(-c2ccccc2)n(CC(=O)N2CCCC2)c1C` reads 13.3%; that for `O=c1c2ccccc2nc2n1CCC2`, 13.6%.
In the case of `O=C(N/N=C/c1coc2ccccc2c1=O)c1ccccc1`, the “hERG current change (%, negative = inhibition) at 10uM” value is reported as 10.6%.
Take `CCN(CC)S(=O)(=O)c1ccc(C)c(NC(=O)CNCc2ccccc2OC)c1.O=C(O)C(=O)O`: the “hERG current change (%, negative = inhibition) at 10uM” value was found to be -37.7%.
In the case of `Cc1cc(C)n2nc(SCC(=O)Nc3ccccc3)nc2n1`, the “hERG current change (%, negative = inhibition) at 10uM” value was -4.16%.
Consider `Cc1ccc(S(=O)(=O)N2CCCCC2)cc1NC(=O)c1cc2ccccc2o1`, for which the “hERG current change (%, negative = inhibition) at 10uM” value is listed as -7.85%.
With `CCOC(=O)C(CC)(CCC(=O)O)c1csc(Nc2ccc(C)cc2)n1` (centres unmarked), the “hERG current change (%, negative = inhibition) at 10uM” value is listed as 16.5%.
In the case of `COc1ccc(NC(=O)CN(C)C(=O)c2ccc(N3CCCCCC3)c([N+](=O)[O-])c2)cc1`, the “hERG current change (%, negative = inhibition) at 10uM” value is -51.6%.
Turning to `CCOc1ccccc1N1CCN(Cc2cccc(OC)c2O)CC1`, the “hERG current change (%, negative = inhibition) at 10uM” value amounted to -25.8%.
Consider `NC(=O)CSc1nc2c(sc3ccccc32)c(=O)n1CCCN1CCOCC1`, for which the “hERG current change (%, negative = inhibition) at 10uM” value is on record as -52.8%.
As to `CCCCc1ccc(S(N)(=O)=O)cc1`, the “hERG current change (%, negative = inhibition) at 10uM” value worked out at 15.7%.
As for `Cc1nn(-c2ccccc2)c(N)c1Sc1ccc([N+](=O)[O-])cc1`, the “hERG current change (%, negative = inhibition) at 10uM” value was -75.2%.
In the case of `O=C(CN1C(=O)COc2ccccc21)NCCN1CCC(Cc2ccccc2)CC1`, the “hERG current change (%, negative = inhibition) at 10uM” value is on record as -56.6%.
Regarding `CC(C)c1onc(C(=O)N2C(C)CCCC2C)c1[N+](=O)[O-]` (centres unmarked), the “hERG current change (%, negative = inhibition) at 10uM” value is recorded as 18.8%.
With `O=C(NCC1CCCO1)/C(=C\c1cccc([N+](=O)[O-])c1)NC(=O)c1ccccc1` (centres unmarked), the “hERG current change (%, negative = inhibition) at 10uM” value was -33%.
In the case of `COc1ccc(S(=O)(=O)N(CC(=O)NCc2cccnc2)C2CCCCC2)cc1OC` it was -12.7%; in that of `NS(=O)(=O)c1ccc(NCc2ccccc2OCc2ccc(F)cc2)cc1`, -17%.
With `C/C(=N\NC(=O)c1ccco1)c1ccc(NC(=O)c2cccs2)cc1`, the “hERG current change (%, negative = inhibition) at 10uM” value is 5.09%.
Regarding `O=C1NN(c2ccc(Br)cc2)C(=O)/C1=C\c1ccc(O)cc1O`, the “hERG current change (%, negative = inhibition) at 10uM” value stood at 30.2%.
In the case of `Cc1ccc(OCC(=O)NCC(=O)Nc2ccc(F)cc2)c([N+](=O)[O-])n1` it was -40.3%; in that of `CCC(C)NC(=O)[C@H]1N2C(=O)c3ccccc3C2SC1(C)C` (some centres unmarked), 12.8%; in that of `CC1(C)Cc2cccc(OCC(=O)N3CCN(S(=O)(=O)c4ccccc4F)CC3)c2O1`, -14.6%.
As for `COCCCn1c(SCC(=O)NNC(=O)c2cccc(O)c2)nnc1-c1ccncc1`, the “hERG current change (%, negative = inhibition) at 10uM” value was 5.74%.
Turning to `CCN1CCN(P2(=O)C=C(c3ccccc3)OC(c3ccccc3)=C2)CC1`, the “hERG current change (%, negative = inhibition) at 10uM” value is listed as -77.9%.
In the case of `Cc1ccccc1-n1nc(C(=O)c2cccs2)cc(-c2nc3ccccc3[nH]2)c1=N` it was -1.9%; in that of `COc1cc(SC)ccc1C(=O)N1CCN(S(=O)(=O)/C=C/c2ccccc2)CC1`, -56.5%; in that of `CC(=O)OC(C(=O)NC1CCCCC1)c1ccncc1` (centres unmarked), -11.7%.
Regarding `CN1CCN(CCCCOc2ccccc2-c2ccccc2)CC1.O=C(O)C(=O)O`, the “hERG current change (%, negative = inhibition) at 10uM” value is listed as -38.2%.
Regarding `CCN(CCNCC(O)COCc1ccc(Cl)cc1)c1cccc(C)c1.O=C(O)C(=O)O` (centres unmarked), the “hERG current change (%, negative = inhibition) at 10uM” value amounted to -18.2%.
The result for `O=[N+]([O-])c1ccc(N2CCCCC2)c(Cl)c1N1CCCCC1` reads 3.77%; that for `Cc1cc(C(=O)NC2CCCc3c2cnn3-c2ccc(C)c(C)c2)no1` (centres unmarked), -42.9%.
In the case of `CN(C)S(=O)(=O)c1cccc(NC(=O)COC(=O)C2CCN(C(=O)c3ccc(F)cc3)CC2)c1`, the “hERG current change (%, negative = inhibition) at 10uM” value is given as -50.8%.
As for `Cc1cccc(/C=N/N2CCN(c3ccccc3)CC2)c1`, the “hERG current change (%, negative = inhibition) at 10uM” value is given as -4.38%.
Consider `O=C(NCCN1CCCC1)C1CCN(S(=O)(=O)N2CCC3(CC2)OCCO3)CC1`, for which the “hERG current change (%, negative = inhibition) at 10uM” value is given as 20.5%.
Consider `CN(CC(=O)Nc1ccc(Cl)cc1)C1CCCCC1`, for which the “hERG current change (%, negative = inhibition) at 10uM” value was -10%.
In the case of `c1ccc(CN2CCC(Nc3ncnc4sccc34)CC2)cc1`, the “hERG current change (%, negative = inhibition) at 10uM” value is listed as -66.9%.
As to `COc1ccc(C(=O)Nc2ncc(C)s2)cc1S(=O)(=O)N1CCOCC1`, the “hERG current change (%, negative = inhibition) at 10uM” value is -56.2%.
In the case of `COc1ccc([C@H]2CC(=O)C=C(c3cccc(OCc4ccccc4)c3)C2)cc1` it was 10.8%; in that of `Fc1cccc(Nc2ncnc3c2cnn3-c2ccccc2)c1`, 12.1%.
For `Fc1cccc(CNc2ncnc3ccc(-c4ccc5c(c4)OCO5)cc23)c1`, the “hERG current change (%, negative = inhibition) at 10uM” value worked out at -31%.
Regarding `C=CCNC(=O)CSc1nnc(-c2cccs2)o1`, the “hERG current change (%, negative = inhibition) at 10uM” value is -0.265%.
For `CCCc1sc(N/N=C/c2ccccn2)nc1-c1ccc(Br)cc1`, the “hERG current change (%, negative = inhibition) at 10uM” value stood at 5.39%.
In the case of `O=C(CCN1C(=O)[C@@H]2Cc3ccccc3CN2C1=O)NCc1ccc(Cl)cc1`, the “hERG current change (%, negative = inhibition) at 10uM” value was -64.2%.
On to `COc1ccc(C(O)P(=O)(OCC(C)C)c2ccc(N(C)C)cc2)c(OC)c1` (centres unmarked), for which the “hERG current change (%, negative = inhibition) at 10uM” value came out at -3.56%.
Consider `CN(NS(=O)(=O)c1ccc(Br)cc1)c1nc(C(F)(F)F)nc2ccccc12`, for which the “hERG current change (%, negative = inhibition) at 10uM” value came out at 12.2%.
With `CCOc1ccc(C(NC(=O)CC)c2c(O)ccc3ccccc23)cc1` (centres unmarked), the “hERG current change (%, negative = inhibition) at 10uM” value is given as -7.96%.
`COc1ccc(N2CCN(C(=O)CNC(=O)c3cccs3)CC2)cc1`: the “hERG current change (%, negative = inhibition) at 10uM” value was 10.9%.
For the compound `COC(=O)c1oc2ccc(Br)cc2c1NC(=O)CN1CCN(C)CC1`, the “hERG current change (%, negative = inhibition) at 10uM” value is -62.3%.
On to `CC1=C(C/C=C(\C)CCCC(C)CCCC(C)CCCC(C)C)C(=O)c2ccccc2C1=O` (centres unmarked), for which the “hERG current change (%, negative = inhibition) at 10uM” value is recorded as 25.4%.
With `CCOC(=O)C1CCN(C(=O)c2cc3c(OC)c(OC)c(OC)cc3[nH]2)CC1`, the “hERG current change (%, negative = inhibition) at 10uM” value is listed as 15.5%.
As for `O=S(=O)(N/N=C\c1cn(-c2ccccc2)nc1-c1ccccc1)c1ccccc1`, the “hERG current change (%, negative = inhibition) at 10uM” value was 5.42%.
In the case of `CN1CCN(CCCCC(=O)c2ccccc2)CC1.Cl`, the “hERG current change (%, negative = inhibition) at 10uM” value is given as -0.477%.
For `CC(C)(C)NC(=O)[C@@H]1C[C@@H]2CCCC[C@@H]2CN1C[C@@H](O)[C@H](Cc1ccccc1)NC(=O)[C@H](CC(N)=O)NC(=O)c1ccc2ccccc2n1`, the “hERG current change (%, negative = inhibition) at 10uM” value was found to be -9.59%.
Take `CN(C)CCCN(C(=O)c1ccc(C(=O)c2ccccc2)cc1)c1nc2cc3c(cc2s1)OCO3.Cl`: the “hERG current change (%, negative = inhibition) at 10uM” value was -56.3%.
Turning to `O=C(C1CCN(c2nnc(-n3cccc3)s2)CC1)N1CCN(Cc2ccc3c(c2)OCO3)CC1`, the “hERG current change (%, negative = inhibition) at 10uM” value is reported as -68.2%.
As for `CC1(C)CC(NC(=O)COc2cc3oc(=O)c4c(c3cc2Cl)CCC4)CC(C)(C)N1`, the “hERG current change (%, negative = inhibition) at 10uM” value is 11.2%.
In the case of `Cc1cc(OC(C)C(=O)N2CCN(c3ccc(F)cc3)CC2)c2c(C)cc(=O)oc2c1` (centres unmarked), the “hERG current change (%, negative = inhibition) at 10uM” value is on record as -1.27%.
Consider `O=C1N(Cc2ccccc2F)c2ccccc2C12OCCCO2`, for which the “hERG current change (%, negative = inhibition) at 10uM” value is given as 10.9%.
